Measured values from PubChem BioAssay AID1159580 (chemical genetic matrix, 2015).
Several values for one entry are separate records, joined by “and”; a condition that tells them apart may be missing. Equal values may be shown once. Out of some 5,500 compounds screened, about 2,000 (36%) were called active. Roughly 18% stayed inconclusive and do not appear here. No stated cut-off is given here; in the data, active means normalized growth mostly below about 0.91 (no sharp cut-off); inconclusive means no clear call, values can overlap the other calls; inactive means mostly above about 0.92. Some of the results follow.

Assay: chemical genetic growth profiling, strain panel (AID 1159580);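 further: tested at 20 µM; growth read once vehicle control cultures reached saturation at 30 °C; 1 = growth at the plate median or of vehicle wells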
Conditions: growth OD

Measured: normalized growth

CN1CCN(C2=Nc3cc(Cl)ccc3Nc3ccccc32)CC1
inactive: S. cerevisiae deletion strains, locus YJR066W, strain TOR1, stronger effect = lower value 0.997 | S. cerevisiae deletion strains, locus YJR075W, strain HOC1, stronger effect = lower value 0.982 | S. cerevisiae deletion strains, locus YKL009W, strain mrt4, stronger effect = lower value 1.01 | S. cerevisiae deletion strains, locus YKL068W, stronger effect = lower value 1.01 | S. cerevisiae deletion strains, locus YKL085W, strain MDH1 (second series), stronger effect = lower value 1.04 | S. cerevisiae deletion strains, locus YKL085W, strain MDH1, stronger effect = lower value 1.04 | S. cerevisiae deletion strains, locus YKL160W, strain elf1, stronger effect = lower value 0.972 | S. cerevisiae deletion strains, locus YKL190W, strain CNB1, stronger effect = lower value 1.02 | S. cerevisiae deletion strains, locus YKR001C, strain vps1, stronger effect = lower value 1.03 | S. cerevisiae deletion strains, locus YKR026C, strain gcn3, stronger effect = lower value 0.988 | S. cerevisiae deletion strains, locus YKR091W, strain srl3, stronger effect = lower value 0.98 | S. cerevisiae deletion strains, locus YLL001W, strain dnm1, stronger effect = lower value 0.984 | S. cerevisiae deletion strains, locus YLL026W, stronger effect = lower value 1 | S. cerevisiae deletion strains, locus YLL041C, strain sdh2, stronger effect = lower value 0.992 | S. cerevisiae deletion strains, locus YLR027C, strain aat2, stronger effect = lower value 0.988 | S. cerevisiae deletion strains, locus YLR039C, strain RIC1, stronger effect = lower value 1.25 | S. cerevisiae deletion strains, locus YLR058C, strain SHM2, stronger effect = lower value 1.01 | S. cerevisiae deletion strains, locus YLR102C, strain apc9, stronger effect = lower value 1.02 | S. cerevisiae deletion strains, locus YLR113W, strain HOG1, stronger effect = lower value 1.01 | S. cerevisiae deletion strains, locus YLR221C, strain rsa3, stronger effect = lower value 1.01 | S. cerevisiae deletion strains, locus YLR258W, strain gsy2, stronger effect = lower value 0.983 | S. cerevisiae deletion strains, locus YLR262C, strain YPT6 (second series), stronger effect = lower value 1.05 | S. cerevisiae deletion strains, locus YLR262C, strain YPT6, stronger effect = lower value 1.2 | S. cerevisiae deletion strains, locus YLR268W, strain sec22, stronger effect = lower value 1.01 | S. cerevisiae deletion strains, locus YLR320W, strain mms22, stronger effect = lower value 0.952 | S. cerevisiae deletion strains, locus YLR330W, strain CHS5, stronger effect = lower value 1.02 | S. cerevisiae deletion strains, locus YLR342W, strain FKS1 (second series), stronger effect = lower value 1.04 | S. cerevisiae deletion strains, locus YLR342W, strain FKS1, stronger effect = lower value 0.953 | S. cerevisiae deletion strains, locus YLR357W, strain rsc2, stronger effect = lower value 1.01 | S. cerevisiae deletion strains, locus YLR370C, strain arc18, stronger effect = lower value 0.984 | S. cerevisiae deletion strains, locus YLR371W, strain rom2, stronger effect = lower value 1.03 | S. cerevisiae deletion strains, locus YLR384C, strain iki3, stronger effect = lower value 0.984 | S. cerevisiae deletion strains, locus YLR418C, strain cdc73, stronger effect = lower value 0.955 | S. cerevisiae deletion strains, locus YML016C, strain PPZ1, stronger effect = lower value 1.01 | S. cerevisiae deletion strains, locus YML032C, strain rad52, stronger effect = lower value 0.935 | S. cerevisiae deletion strains, locus YML120C, strain ndi1, stronger effect = lower value 0.98 | S. cerevisiae deletion strains, locus YML124C, strain tub3, stronger effect = lower value 1.02 | S. cerevisiae deletion strains, locus YMR058W, strain fet3, stronger effect = lower value 0.982 | S. cerevisiae deletion strains, locus YMR078C, strain ctf18, stronger effect = lower value 1.02 | S. cerevisiae deletion strains, locus YMR125W, strain sto1, stronger effect = lower value 0.943 | S. cerevisiae deletion strains, locus YMR129W, stronger effect = lower value 0.99 | S. cerevisiae deletion strains, locus YMR205C, strain PFK2, stronger effect = lower value 0.977 | S. cerevisiae deletion strains, locus YMR223W, strain ubp8, stronger effect = lower value 1.02 | S. cerevisiae deletion strains, locus YMR231W, strain pep5, stronger effect = lower value 0.986 | S. cerevisiae deletion strains, locus YMR263W, strain SAP30, stronger effect = lower value 0.986 | S. cerevisiae deletion strains, locus YMR307W, strain GAS1, stronger effect = lower value 1.1 | S. cerevisiae deletion strains, locus YNL067W, strain RPL9B, stronger effect = lower value 0.974 | S. cerevisiae deletion strains, locus YNL071W, strain lat1, stronger effect = lower value 0.937 | S. cerevisiae deletion strains, locus YNL128W, strain TEP1, stronger effect = lower value 0.991 | S. cerevisiae deletion strains, locus YNL153C, strain GIM3, stronger effect = lower value 0.993 and 1.01 | S. cerevisiae deletion strains, locus YNL175C, strain NOP13, stronger effect = lower value 0.999 | S. cerevisiae deletion strains, locus YNL183C, strain NPR1, stronger effect = lower value 0.99 | S. cerevisiae deletion strains, locus YNL209W, strain ssb2, stronger effect = lower value 0.973 | S. cerevisiae deletion strains, locus YNL224C, strain SQS1, stronger effect = lower value 1.01 | S. cerevisiae deletion strains, locus YNL233W, strain BNI4, stronger effect = lower value 0.988 | S. cerevisiae deletion strains, locus YNL248C, strain rpa49, stronger effect = lower value 0.957 | S. cerevisiae deletion strains, locus YNL250W, strain rad50, stronger effect = lower value 0.966 | S. cerevisiae deletion strains, locus YNL271C, strain bni1, stronger effect = lower value 1.01 | S. cerevisiae deletion strains, locus YNL298W, strain CLA4, stronger effect = lower value 0.984 | S. cerevisiae deletion strains, locus YNL307C, strain MCK1, stronger effect = lower value 0.995 | S. cerevisiae deletion strains, locus YNL322C, strain KRE1 (second series), stronger effect = lower value 0.956 | S. cerevisiae deletion strains, locus YNL322C, strain KRE1, stronger effect = lower value 1.01 | S. cerevisiae deletion strains, locus YNR049C, strain mso1, stronger effect = lower value 0.99 | S. cerevisiae deletion strains, locus YNR052C, strain pop2, stronger effect = lower value 1.01 | S. cerevisiae deletion strains, locus YOL006C, strain TOP1, stronger effect = lower value 0.988 | S. cerevisiae deletion strains, locus YOL012C, strain htz1 2.02 | S. cerevisiae deletion strains, locus YOL147C, strain pex11, stronger effect = lower value 1.02 | S. cerevisiae deletion strains, locus YOR001W, strain rrp6, stronger effect = lower value 0.996 | S. cerevisiae deletion strains, locus YOR061W, strain CKA2, stronger effect = lower value 1.01 | S. cerevisiae deletion strains, locus YOR069W, strain VPS5, stronger effect = lower value 1.07 | S. cerevisiae deletion strains, locus YOR070C, strain gyp1, stronger effect = lower value 0.989 | S. cerevisiae deletion strains, locus YOR080W, strain dia2, stronger effect = lower value 0.974 | S. cerevisiae deletion strains, locus YOR083W, strain WHI5, stronger effect = lower value 0.92 | S. cerevisiae deletion strains, locus YOR106W, strain vam3, stronger effect = lower value 0.978 | S. cerevisiae deletion strains, locus YOR136W, strain idh2, stronger effect = lower value 1.02 | S. cerevisiae deletion strains, locus YOR144C, strain elg1, stronger effect = lower value 1.01 | S. cerevisiae deletion strains, locus YOR184W, strain ser1, stronger effect = lower value 1.03 | S. cerevisiae deletion strains, locus YOR231W, strain MKK1, stronger effect = lower value 1.01 | S. cerevisiae deletion strains, locus YOR265W, strain rbl2, stronger effect = lower value 0.993 | S. cerevisiae deletion strains, locus YOR270C, strain vph1, stronger effect = lower value 0.96 | S. cerevisiae deletion strains, locus YOR290C, strain snf2, stronger effect = lower value 0.943 | S. cerevisiae deletion strains, locus YOR316C, strain cot1, stronger effect = lower value 1.03 | S. cerevisiae deletion strains, locus YPL051W, strain arl3, stronger effect = lower value 0.965 | S. cerevisiae deletion strains, locus YPL055C, strain LGE1, stronger effect = lower value 0.93 | S. cerevisiae deletion strains, locus YPL078C, strain atp4, stronger effect = lower value 0.959 | S. cerevisiae deletion strains, locus YPL106C, strain sse1, stronger effect = lower value 0.999 | S. cerevisiae deletion strains, locus YPL240C, strain hsp82, stronger effect = lower value 0.979 | S. cerevisiae deletion strains, locus YPL241C, strain CIN2, stronger effect = lower value 1.05 and 1 | S. cerevisiae deletion strains, locus YPL256C, strain CLN2, stronger effect = lower value 1.05 | S. cerevisiae deletion strains, locus YPR119W, strain clb2, stronger effect = lower value 1.01 | S. cerevisiae deletion strains, locus YPR141C, strain kar3, stronger effect = lower value 1.02 | S. cerevisiae deletion strains, locus YPR163C, strain tif3, stronger effect = lower value 1.01 | S. cerevisiae deletion strains, locus YPR167C, strain met16, stronger effect = lower value 1.02 | S. cerevisiae deletion strains, strain wtn01, stronger effect = lower value 1 | S. cerevisiae strains, strain wild type, stronger effect = lower value 1.02
